Results from PubChem BioAssay.
Calls of active or inactive are those of the source.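 The calls were made as follows: active = visual image review flags a hit and inhibition of aggregation exceeds 20%; inconclusive = visual hit but inhibition at or below 20%; inactive = no hit on visual image review.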

Experiment: reduction of polyQ htt aggregates in cells – imaging, exon1htt(103Q)mCFP cells, high-content imaging, primary screen (AID 483);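 also: compound exposure lasted 3 days before fixation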;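 as to nuclei count: percent of the per-plate median nuclei count of sample wells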
Details: exon1htt(103Q)mCFP cell line, aggregate imaging, at 2 µM; inhibition of aggregation: stronger effect = higher value; nuclei count: measured here: cell count, toxicity

Row | Structure (SMILES) | inhibition of aggregation | nuclei count [%]
1 | O=C(Cn1nc(Cc2ccncc2)c2ccccc2c1=O)N1CCN(C(=O)c2ccco2)CC1 | -29.3% (inactive) | 110
2 | O=C(CSc1nnnn1-c1ccc2c(c1)OCO2)NCc1cccs1 | 2.8% (inactive) | 90.3
3 | Cc1occc1-c1nnc(SCC(=O)c2ccc(F)cc2)n1Cc1ccco1 | 21.2% (inactive) | 87.3
4 | CC(C)(C)NC(=O)C(c1ccco1)N(C(=O)Cn1nnc(-c2ccc(F)cc2)n1)c1ccccc1F (stereo not given) | 14.8% (inactive) | 96.5
5 | CCOC(=O)C(CC)Sc1nc2c(c(=O)[nH]c(=O)n2C)n1C/C=C(/C)Cl (stereo not given) | 18% (inactive) | 96.3
6 | CCN1CCN(C(=O)Cn2ncc3ccsc3c2=O)CC1 | 27.4% (inactive) | 96.5
7 | Cc1cc(N2CCOCC2)nc2ccc(NC(=O)C3CCC(C)CC3)cc12 (stereo not given) | -22.1% (inactive) | 127
8 | O=C(Nc1cccc(F)c1)C1C2C=CC3(CN(CCCN4CCOCC4)C(=O)C13)O2 (stereo not given) | -27.1% (inactive) | 118
9 | C=CCn1c(=O)n(CCOC)c(=O)c2sc3ccccc3c21 | -12% (inactive) | 87.6
10 | Cc1ccc(C(=O)CSc2n[nH]c(-c3ccco3)n2)cc1C | -8.3% (inactive) | 113
11 | Cc1ccc(-c2cn3nc(C)c(C)nc3n2)cc1 | -5.7% (inactive) | 119
12 | O=C(NCCO)c1cc2ccccc2cc1O | 23.4% (inactive) | 85.8
13 | CCOCCCNC(=O)CS(=O)(=O)Cc1nc(-c2cccc(OC)c2)oc1C | 16% (inactive) | 65.2
14 | COc1ccccc1Cn1nnc2c(=O)[nH]c(C3CCN(C(=O)c4ccccc4Cl)CC3)nc21 | 1.4% (inactive) | 109
15 | CCCCc1n[nH]c2c1C(=O)CC(C)(C)C2 | 3.8% (inactive) | 113
16 | Cc1ccc(NC(=O)c2ccco2)c(NC(=O)c2cccs2)c1 | 9.4% (inactive) | 103
17 | COc1ccc(NC(=O)CN2CCCCC2)cc1 | 5.5% (inactive) | 110
18 | CCCCP(=O)(CCCC)c1ccccc1C(=O)O | 12.2% (inactive) | 81.7
19 | c1ccc2c(c1)CNc1ccccc1C2 | 30.2% (inactive) | 83.2
20 | Cc1ccc(NC2=NC3(CCCCC3)N=C(N)N2)c(C)c1 | 4.5% (inactive) | 76.2

Row | Structure (SMILES) | inhibition of aggregation | nuclei count [%]
21 | CCCOC(=O)c1ccc(-c2c(C)noc2-c2ccc(OC)cc2O)o1 | 1.9% (inactive) | 106
22 | CCOC(=O)C1CCN(Cc2ccc(OC)c(C)c2OC)CC1 | -10.2% (inactive) | 107
23 | CC1CCCC(C)N1C(=O)CSc1nnc(-c2cccs2)o1 (stereo not given) | -29.6% (inactive) | 114
24 | Cc1nc2ccccc2c2oc(C(=O)NCC3COc4ccccc4O3)cc12 (stereo not given) | -11.9% (inactive) | 91.7
25 | O=C(c1ccccc1-c1nc(-c2ccccc2)no1)N1CCCC1 | 0.7% (inactive) | 90.5
26 | COc1ccc(OC)c(C(C)NC=O)c1 (stereo not given) | 14.2% (inactive) | 108
27 | CCSc1ccccc1C(=O)Nc1cccc(OC)c1 | -0.9% (inactive) | 112
28 | O=S(=O)(NCc1ccc(Cl)cc1)c1cnc[nH]1 | -5.7% (inactive) | 96.7
29 | Cc1ccc2oc(=O)c3cnn(CC(=O)NCCC(C)C)c3c2c1 | -7.6% (inactive) | 124
30 | CCOC(=O)N1CCN(S(=O)(=O)c2ccc(OCC)c(C)c2)CC1 | -7.7% (inactive) | 106
31 | Cc1cc(C(F)(F)F)nn1Cc1ccc(C(=O)NCc2ccco2)o1 | 2% (inactive) | 106
32 | CC(=O)c1c(C)oc2ccc(NS(=O)(=O)c3ccc(O)c(C(=O)O)c3)cc12 | -7.5% (inactive) | 108
33 | Cc1ccc(S(=O)(=O)NC(=O)c2cc(C)n(CCCn3ccnc3)c2C)cc1 | 9.2% (inactive) | 92.3
34 | CC(C)(O)C1=NOC(c2ccccc2)C1 (stereo not given) | -4.9% (inactive) | 98.5
35 | Cc1ccc(C(C(=O)NC2CCCCC2)N(C(=O)c2csnn2)C2CCCC2)o1 (stereo not given) | -9.5% (inactive) | 103
36 | COCCNC(=O)CC(NS(=O)(=O)c1ccc(NC(C)=O)cc1)C(C)C (stereo not given) | -1.2% (inactive) | 105
37 | COc1ccccc1CN1CC(C(=O)NCc2cccnc2)CC1=O (stereo not given) | 4.9% (inactive) | 91.5
38 | O=C(NC1=NCCS1)NC12CC3CC(CC(C3)C1)C2 | 6.6% (inactive) | 96.6
39 | CCc1nnc(NC(=O)C2CC(=O)N(Cc3ccco3)C2)s1 (stereo not given) | -11.1% (inactive) | 104
40 | Cc1ccc2c(c1)nnn2C1CCN(C(=O)NC23CC4CC(CC(C4)C2)C3)CC1 | 11.5% (inactive) | 122
